Sm TGR inh: S. mansoni TGR enzyme inhibition; Q962Y6; purified TGR, DTNB reduction, TNB absorbance 405 nm; Potency, µM (highest dose often 114 µM), for the others: top-dose activity change, negative = inhibition, most hits filed as inhibitors; hit rate 3% among 360,000; further: potency means the concentration at half of the fitted maximal effect; on the % scale 0 is the no-effect control and ±100 the full control effect; nearly all actives have a fitted effect of over 60% in size
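First, TGR (20 nM dispensed) and NADPH were mixed with compound. Second, a 15 min room-temperature incubation followed. Third, further NADPH and then DTNB were added to start the reaction. Finally, TNB absorbance was monitored kinetically.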
Pf growth 96h: inhibits malaria parasite growth, 96 h; P. falciparum luciferase reporter growth, 96 h; Potency, µM (top dose mostly 28.7 µM), for the others: at the top dose activity change, negative = inhibition, actives largely listed as inhibitors; hit rate 6.9% among 320,000; AID 504834; further: potency means the concentration at half of the fitted maximal effect; on the % scale 0 is the no-effect control and ±100 the full control effect
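Delayed-death screen, second-generation endpoint: infected erythrocytes, 2% hematocrit, 0.05% parasitemia final; 96 hours at 37 C, 5% CO2; luciferase detection reagent; luminescence decrease equals reduced growth.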
HCMV inh: human cytomegalovirus inhibition; HFF cells, HCMV-luciferase reporter, 72 h; hits give low values; activity change, negative = inhibition, % at 57.5 µM; hit rate 4.5% among 410,000; AID 1259415; in the data active means activity change below about -60%; inconclusive means no clear call, values can overlap the other calls; inactive means above about -39%; further: on the % scale 0 is the no-effect control and ±100 the full control effect
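Two-dose cell screen: HFF monolayers treated with compounds and infected with luciferase-expressing HCMV at 1 PFU/cell, 72 h at 37C, then lysed for luciferase measurement.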
SARS PLP yeast: SARS-CoV PLP inhibition in yeast | S. cerevisiae expressing SARS-CoV PLpro, growth rescue | Potency, µM (titrated, usually from 32.9 µM), inactives show at the highest dose activity, positive = growth rescue, usual class: activators | hit rate 0.19% among 330,000; calls by dose curve; further: potency means the concentration at half of the fitted maximal effect; 0% is about no effect; nearly all actives have a fitted effect of over 55% in size
Pf growth 48h: inhibits P. falciparum growth in the first generation, 48 h; Potency, µM (titrated, usually from 28.7 µM), without a hit: at the top dose activity change, negative = inhibition, usual class: inhibitors; AID 504832; hit rate 5.9% among 310,000; P. falciparum luciferase growth in erythrocytes, 48 h; further: potency means the concentration at half of the fitted maximal effect; on the % scale 0 is the no-effect control and ±100 the full control effect
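Cell-based growth assay: transgenic P. falciparum expressing firefly luciferase, cultured in red cells within RPMI 1640 containing 0.5% w/v Albumax, 24 mM bicarbonate and gentamycin. A drop in luciferase activity indicates inhibition.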
HCV inh: inhibitors of hepatitis C virus infection; hit rate 3.4% among 340,000; Potency, µM (series often up to 41.8 µM), for the others: at the top dose activity change, negative = inhibition, usual class: inhibitors; Huh7.5.1 HCVcc-Cre infection, luciferase reporter, 44 h; further: potency means the concentration at half of the fitted maximal effect; on the % scale 0 is the no-effect control and ±100 the full control effect
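1,000 cells/well; 4 h culture; + compound; + HCVcc-Cre (~0.5 moi); 44 h; luciferase substrate, RT 15 min; read 15 sec.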
* hit, by the source's call; i = inactive; ? = inconclusive; . = no result given; ! = repeats disagree; [ ] = dose if it differs, or a comment. This is a sample that favours compounds with a hit; in the whole collection about 15% have one here. Unless noted, the call rests on the fitted dose curve; in most records, active means well fitted curve in the direction sought with a large enough effect; inconclusive means small, poorly fitted or top-dose-only effect, or another doubt; inactive means no such curve, though single readings can be large; an effect the other way counts as inactive or inconclusive.

SMILES	Sm TGR inh	Pf growth 96h	HCMV inh	SARS PLP yeast	Pf growth 48h	HCV inh
CC[C@]1(C(=O)OC)[C@H]2C(=O)N(Cc3ccccc3)C(=O)[C@H]2[C@H]2CN(C)C(=NCc3ccccc3)N21	.	.	.	-7%	.	2%
COCc1c(CCl)cnc(C)c1O	-7%	9.3µM*	-2	-2%	-26%	-7%
CCOc1ccc(-c2cc(C(=O)NCCCN3CCCC3)c3ccccc3n2)cc1	3%	-7%	?	1%	12µM*	?
CC1CCN(CC(=O)Nc2ccccc2-c2ccccc2)CC1	0%	?	-13	2%	?	35µM*
CC(=O)N/C(=C\c1ccccc1)C(=O)Nc1ccccc1C	.	107%	-10	0%	-8%	19%
COc1ncccc1C(=O)NC1CCCc2c1cnn2-c1cc(C)cc(C)c1 (stereo unspecified)	-1%	12%	-61*	-19%	-15%	-21%
NC(=S)N=Nc1c(O)n(Cc2ccc(Br)cc2)c2ccccc12	1%	40%	-27	21%	?	1µM*
COc1ccccc1N1C(=O)NC(=O)/C(=C/c2ccc3c(c2)Cc2ccccc2-3)C1=O	32µM*	37%	16	26%	13%	3%
CCC(C)NCCCOc1cc(Cl)ccc1Cl (stereo unspecified)	-7%	19%	93	10%	.	-21%
CC(C)Oc1ccc(CNC(=S)Nc2ccccc2)cc1Cl	0%	?	37	-2%	-4%	-2%
COc1ccc(NS(=O)(=O)c2ccc(NC(=O)c3cnn4c(C(F)F)cc(-c5ccc(C)cc5)nc34)cc2)cc1	-17%	0.83µM*	.	-2%	?	.
COc1cccc2sc(N3CCN(C(=O)CCS(=O)(=O)c4ccc(F)cc4)CC3)nc12	0%	.	-88*	.	.	.
O=C(NCc1ccccc1)c1c[nH]c2ccc(S(=O)(=O)Nc3ccc4c(c3)OCCO4)cc2c1=O	-16%	15µM*	14	0%	?	-20%
O=C(Nc1nccs1)c1ccc(COc2ccccc2Br)o1	-8%	.	37	-8%	?	11µM*
COC(=O)c1c(-c2ccc(OC)cc2)oc2ccccc12	-2%	49%	-6	-4%	0%	?
COc1ccc(-c2sc3cc4c(cc3c2C#Cc2cncn2C)OCO4)cc1	.	.	-3	3%	.	5µM*
COc1ccc(C(=O)Nc2cc(NC(=O)c3ccco3)ccc2OC)cc1Cl	13%	.	24	.	.	.
O=C1C(Cl)=C(N2CCOCC2)C(=O)N1CCc1ccccc1	0%	?	65	-3%	106%	25%
Cc1ccc(-c2c[n+](CC(=O)OCc3ccccc3)c3n2CCC3)cc1	-18%	16%	-27	-1%	20%	1%
COC(=O)c1ccc2c(=O)n(CCCCCC(=O)NCc3ccc(Cl)cc3)c(=O)[nH]c2c1	2%	.	40	.	.	.
COc1ccc(C(=O)Cn2cc([N+](=O)[O-])nc2C)cc1	-1%	25%	-9	-4%	5%[0.00184 µM]	4%
CC(=O)NC(C)(c1ccccc1)c1nc(-c2csc3ccccc23)cs1 (stereo unspecified)	.	.	-13	.	.	.
CC(=O)Nc1cnn(Cc2ccc(Br)cc2)c1	-12%	.	22	2%	4%	28%
O=C(NC1CCCC1)c1cccc(NC(=O)c2ccco2)c1	8%	-27%	-107*	8%	.	1%
COc1cccc(Nc2nc(NCCO)c3ccccc3n2)c1	1%	-11%	-4	-10%	.	-11%
CC1Cc2nc(SCC(=O)N3CCN(c4ccccc4)CC3)n(CCc3ccccc3)c(=O)c2S1 (stereo unspecified)	-8%	?	?	-10%	9.3µM*	?
